Assay [1] concerns Tyrosine-protein kinase ABL1 (Homo sapiens), P00519 [T315I]. The settings on record: at 1 µM.
The subject of assay [2] is Tyrosine-protein kinase ABL1 (Homo sapiens), P00519 [Y253F]. The settings on record: at 0.1 µM.
The test system is the same in assay [3]. The settings on record: at 1 µM.
Assay [4] deals with Tyrosine-protein kinase ABL1 (Homo sapiens) (UniProt P00519). The settings on record: at 0.1 µM.
The target is the same in assay [5]. The settings on record: at 1 µM.
Assay [6] concerns the target ALK tyrosine kinase receptor (Homo sapiens) (UniProt Q9UM73). The settings on record: at 0.1 µM.
For assay [7] the target is unchanged. The settings on record: at 1 µM.
The target in assay [8] is Tyrosine-protein kinase ABL2 (Homo sapiens) (UniProt P42684). The following applies: at 0.1 µM.
For assay [9] the target is unchanged. The settings on record: at 1 µM.
Assay [10] has as its target Tyrosine-protein kinase receptor UFO (Homo sapiens) (UniProt P30530). The following applies: at 0.1 µM.
For assay [11] the target is unchanged. The settings on record: at 1 µM.
Assay [12] has as its target Tyrosine-protein kinase Blk (Homo sapiens) (UniProt P51451). The settings on record: at 0.1 µM.
For assay [13] the target is unchanged. The settings on record: at 1 µM.
Assay [14] concerns the target T1, Cytoplasmic tyrosine-protein kinase BMX (Homo sapiens) (UniProt P51813).
T1 sequence (whole entry): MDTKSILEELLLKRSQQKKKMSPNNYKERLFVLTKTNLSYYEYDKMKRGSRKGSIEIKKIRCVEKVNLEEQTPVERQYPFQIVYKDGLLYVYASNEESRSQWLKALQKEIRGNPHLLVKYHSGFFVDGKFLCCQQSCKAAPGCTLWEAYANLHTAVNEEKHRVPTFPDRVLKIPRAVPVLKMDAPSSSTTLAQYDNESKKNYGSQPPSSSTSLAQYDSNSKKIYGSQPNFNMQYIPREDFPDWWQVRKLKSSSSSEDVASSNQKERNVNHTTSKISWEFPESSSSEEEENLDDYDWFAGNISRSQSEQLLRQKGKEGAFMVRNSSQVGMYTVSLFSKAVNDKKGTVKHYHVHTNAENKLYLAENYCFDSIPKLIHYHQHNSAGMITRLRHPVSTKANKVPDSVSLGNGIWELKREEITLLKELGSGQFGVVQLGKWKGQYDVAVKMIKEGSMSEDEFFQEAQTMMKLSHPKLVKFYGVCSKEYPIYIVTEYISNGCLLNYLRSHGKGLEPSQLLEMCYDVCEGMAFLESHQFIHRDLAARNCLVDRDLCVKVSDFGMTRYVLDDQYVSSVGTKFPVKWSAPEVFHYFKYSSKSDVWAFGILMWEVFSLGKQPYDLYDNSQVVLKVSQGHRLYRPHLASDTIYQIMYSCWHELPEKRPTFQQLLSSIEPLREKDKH
The following applies: at 0.1 µM.

Assay [15] addresses T1, Cytoplasmic tyrosine-protein kinase BMX (Homo sapiens). The following applies: at 1 µM.
The target of assay [16] is Protein-tyrosine kinase 6 (Homo sapiens) (UniProt Q13882). The settings on record: at 0.1 µM.
Assay [17] shares this target. The following applies: at 1 µM.
Assay [18] has as its target Tyrosine-protein kinase BTK (Homo sapiens) (UniProt Q06187). The following applies: at 0.1 µM.
Assay [19] shares this target. The following applies: at 1 µM.
Assay [20] has as its target Tyrosine-protein kinase CSK (Homo sapiens) (UniProt P41240). The settings on record: at 0.1 µM.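 Note: value given is the averaged percent inhibition of CSK kinase activity, from the GSK PKIS kinase inhibitor set screening panel.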

Tyrosine-protein kinase CSK (Homo sapiens), sequence (P41240 2-450 limits assumed): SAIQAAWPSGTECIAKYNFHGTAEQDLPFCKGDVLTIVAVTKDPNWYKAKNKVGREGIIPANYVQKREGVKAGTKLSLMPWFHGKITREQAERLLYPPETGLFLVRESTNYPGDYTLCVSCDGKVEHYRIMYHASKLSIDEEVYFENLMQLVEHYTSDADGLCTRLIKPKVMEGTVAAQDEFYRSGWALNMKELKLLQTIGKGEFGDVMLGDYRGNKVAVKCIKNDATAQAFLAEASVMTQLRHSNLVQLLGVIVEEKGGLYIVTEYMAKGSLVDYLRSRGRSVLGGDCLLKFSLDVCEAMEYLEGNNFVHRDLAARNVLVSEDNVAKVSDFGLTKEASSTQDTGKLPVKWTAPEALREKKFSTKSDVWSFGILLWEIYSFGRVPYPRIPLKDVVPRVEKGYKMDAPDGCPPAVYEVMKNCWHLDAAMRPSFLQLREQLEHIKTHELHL
Tyrosine-protein kinase BTK (Homo sapiens), sequence (Q06187 whole entry): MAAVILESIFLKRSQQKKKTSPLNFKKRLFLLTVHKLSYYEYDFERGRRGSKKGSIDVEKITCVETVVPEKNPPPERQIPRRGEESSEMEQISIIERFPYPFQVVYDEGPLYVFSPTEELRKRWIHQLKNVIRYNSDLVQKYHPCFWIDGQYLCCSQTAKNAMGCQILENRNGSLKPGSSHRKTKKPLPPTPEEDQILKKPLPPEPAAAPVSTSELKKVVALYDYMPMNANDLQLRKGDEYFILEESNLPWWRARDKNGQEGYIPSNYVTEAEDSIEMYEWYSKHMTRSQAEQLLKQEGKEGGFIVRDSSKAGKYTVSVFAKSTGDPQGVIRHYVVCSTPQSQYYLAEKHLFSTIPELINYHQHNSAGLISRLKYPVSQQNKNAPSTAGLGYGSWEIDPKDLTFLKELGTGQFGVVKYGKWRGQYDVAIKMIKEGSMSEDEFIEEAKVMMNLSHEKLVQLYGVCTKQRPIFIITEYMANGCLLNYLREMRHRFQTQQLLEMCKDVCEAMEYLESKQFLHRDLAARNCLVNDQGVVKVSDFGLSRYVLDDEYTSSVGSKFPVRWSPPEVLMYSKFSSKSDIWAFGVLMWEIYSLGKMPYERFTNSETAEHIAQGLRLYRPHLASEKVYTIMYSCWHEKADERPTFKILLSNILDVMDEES
Tyrosine-protein kinase ABL2 (Homo sapiens), sequence (P42684 whole entry): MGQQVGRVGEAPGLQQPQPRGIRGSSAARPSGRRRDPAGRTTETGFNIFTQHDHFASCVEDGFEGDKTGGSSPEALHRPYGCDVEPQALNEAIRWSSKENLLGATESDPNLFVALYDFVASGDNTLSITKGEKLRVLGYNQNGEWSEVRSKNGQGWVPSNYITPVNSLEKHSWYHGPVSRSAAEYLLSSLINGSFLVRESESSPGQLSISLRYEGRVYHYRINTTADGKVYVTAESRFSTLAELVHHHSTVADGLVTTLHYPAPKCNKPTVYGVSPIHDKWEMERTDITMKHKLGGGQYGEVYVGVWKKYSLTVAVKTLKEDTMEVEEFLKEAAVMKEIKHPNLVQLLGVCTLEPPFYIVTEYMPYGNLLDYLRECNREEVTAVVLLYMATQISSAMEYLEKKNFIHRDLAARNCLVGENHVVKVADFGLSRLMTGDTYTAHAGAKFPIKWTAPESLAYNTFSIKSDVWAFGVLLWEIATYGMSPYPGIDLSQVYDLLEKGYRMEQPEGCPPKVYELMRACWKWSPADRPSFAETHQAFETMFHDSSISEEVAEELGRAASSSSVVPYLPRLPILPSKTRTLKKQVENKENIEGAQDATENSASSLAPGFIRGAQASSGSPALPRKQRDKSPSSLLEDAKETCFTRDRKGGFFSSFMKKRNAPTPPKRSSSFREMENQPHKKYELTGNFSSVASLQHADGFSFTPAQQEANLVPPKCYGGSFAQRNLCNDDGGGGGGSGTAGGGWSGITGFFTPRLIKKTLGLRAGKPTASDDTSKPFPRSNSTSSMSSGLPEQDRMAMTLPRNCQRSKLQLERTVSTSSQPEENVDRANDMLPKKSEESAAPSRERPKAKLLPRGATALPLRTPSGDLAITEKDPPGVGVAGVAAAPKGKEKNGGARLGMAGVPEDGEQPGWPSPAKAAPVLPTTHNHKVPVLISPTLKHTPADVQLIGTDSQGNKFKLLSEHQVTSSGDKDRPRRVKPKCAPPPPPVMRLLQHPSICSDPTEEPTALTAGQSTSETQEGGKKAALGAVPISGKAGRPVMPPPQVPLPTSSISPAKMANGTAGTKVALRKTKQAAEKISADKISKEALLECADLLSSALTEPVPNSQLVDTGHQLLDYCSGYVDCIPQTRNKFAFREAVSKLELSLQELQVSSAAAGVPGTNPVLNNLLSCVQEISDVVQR
ALK tyrosine kinase receptor (Homo sapiens), sequence (Q9UM73 19-1620 limits assumed): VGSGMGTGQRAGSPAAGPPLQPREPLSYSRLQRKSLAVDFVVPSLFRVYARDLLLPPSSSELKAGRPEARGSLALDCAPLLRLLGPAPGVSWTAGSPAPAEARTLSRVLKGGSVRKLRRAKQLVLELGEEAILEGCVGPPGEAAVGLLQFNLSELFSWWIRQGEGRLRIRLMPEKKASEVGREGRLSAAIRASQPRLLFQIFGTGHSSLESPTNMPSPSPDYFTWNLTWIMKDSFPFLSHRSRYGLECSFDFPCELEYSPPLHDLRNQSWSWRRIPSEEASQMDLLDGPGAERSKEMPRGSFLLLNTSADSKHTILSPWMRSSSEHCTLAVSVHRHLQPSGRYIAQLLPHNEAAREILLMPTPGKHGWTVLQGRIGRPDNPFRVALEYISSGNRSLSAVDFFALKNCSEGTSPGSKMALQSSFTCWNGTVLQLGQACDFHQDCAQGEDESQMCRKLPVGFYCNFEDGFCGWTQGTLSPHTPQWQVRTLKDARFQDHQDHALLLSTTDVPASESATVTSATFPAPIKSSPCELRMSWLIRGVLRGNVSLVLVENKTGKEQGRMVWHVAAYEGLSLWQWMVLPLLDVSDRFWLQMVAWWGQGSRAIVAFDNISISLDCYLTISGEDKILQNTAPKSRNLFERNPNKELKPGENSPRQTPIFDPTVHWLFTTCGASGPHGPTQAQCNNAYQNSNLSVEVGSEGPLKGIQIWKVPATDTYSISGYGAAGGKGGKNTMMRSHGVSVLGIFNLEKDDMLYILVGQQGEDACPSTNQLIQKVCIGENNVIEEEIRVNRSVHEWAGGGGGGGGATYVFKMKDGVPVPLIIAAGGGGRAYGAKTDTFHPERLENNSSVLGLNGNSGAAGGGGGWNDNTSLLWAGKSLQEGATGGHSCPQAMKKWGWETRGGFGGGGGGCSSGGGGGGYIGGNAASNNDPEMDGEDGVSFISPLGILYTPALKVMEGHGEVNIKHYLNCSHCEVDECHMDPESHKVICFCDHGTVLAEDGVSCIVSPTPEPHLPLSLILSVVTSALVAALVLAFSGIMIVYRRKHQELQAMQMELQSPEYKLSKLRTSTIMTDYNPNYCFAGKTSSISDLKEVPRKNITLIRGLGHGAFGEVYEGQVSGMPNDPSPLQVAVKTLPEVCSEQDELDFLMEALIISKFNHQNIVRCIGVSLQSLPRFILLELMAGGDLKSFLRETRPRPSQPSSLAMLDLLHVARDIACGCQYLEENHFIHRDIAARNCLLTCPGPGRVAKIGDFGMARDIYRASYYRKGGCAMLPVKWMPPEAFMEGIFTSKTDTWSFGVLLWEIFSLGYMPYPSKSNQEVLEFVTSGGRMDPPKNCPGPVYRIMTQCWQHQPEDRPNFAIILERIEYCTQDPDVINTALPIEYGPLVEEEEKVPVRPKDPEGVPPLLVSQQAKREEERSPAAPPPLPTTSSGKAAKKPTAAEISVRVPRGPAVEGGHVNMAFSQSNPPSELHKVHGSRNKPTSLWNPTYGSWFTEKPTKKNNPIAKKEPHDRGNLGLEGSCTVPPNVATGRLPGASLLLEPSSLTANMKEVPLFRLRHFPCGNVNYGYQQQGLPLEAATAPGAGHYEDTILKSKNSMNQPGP
Protein-tyrosine kinase 6 (Homo sapiens), sequence (Q13882 whole entry, looked up): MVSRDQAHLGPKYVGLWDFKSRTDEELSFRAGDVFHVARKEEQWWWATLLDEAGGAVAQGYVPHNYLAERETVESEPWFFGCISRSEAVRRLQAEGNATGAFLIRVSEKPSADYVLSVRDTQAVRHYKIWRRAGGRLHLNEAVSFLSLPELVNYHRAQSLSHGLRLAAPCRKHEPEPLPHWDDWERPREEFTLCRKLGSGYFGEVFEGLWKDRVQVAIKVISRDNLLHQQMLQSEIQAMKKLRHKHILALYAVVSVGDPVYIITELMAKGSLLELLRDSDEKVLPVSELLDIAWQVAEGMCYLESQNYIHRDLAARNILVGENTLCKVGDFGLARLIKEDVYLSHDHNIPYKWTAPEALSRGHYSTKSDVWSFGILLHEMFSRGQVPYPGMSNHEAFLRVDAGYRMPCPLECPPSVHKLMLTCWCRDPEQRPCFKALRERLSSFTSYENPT
Tyrosine-protein kinase Blk (Homo sapiens), sequence (P51451 2-505 limits assumed): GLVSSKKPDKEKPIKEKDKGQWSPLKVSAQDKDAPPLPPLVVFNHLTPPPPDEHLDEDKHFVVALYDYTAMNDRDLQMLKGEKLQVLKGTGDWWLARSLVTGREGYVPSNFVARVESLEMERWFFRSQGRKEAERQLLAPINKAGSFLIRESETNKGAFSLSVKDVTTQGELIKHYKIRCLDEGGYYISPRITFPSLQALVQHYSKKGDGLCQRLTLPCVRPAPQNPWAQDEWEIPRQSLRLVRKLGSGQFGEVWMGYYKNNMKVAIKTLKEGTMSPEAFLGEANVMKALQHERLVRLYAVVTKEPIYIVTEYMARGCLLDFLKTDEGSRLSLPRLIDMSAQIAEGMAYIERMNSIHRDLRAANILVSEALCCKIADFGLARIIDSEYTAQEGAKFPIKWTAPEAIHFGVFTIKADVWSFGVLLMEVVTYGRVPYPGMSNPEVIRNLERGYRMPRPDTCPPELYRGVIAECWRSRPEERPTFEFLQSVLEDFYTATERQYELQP

On to `COc1ccc2[nH]c3c4[nH]c5ccc(OC)cc5c4c4c(c3c2c1)C(=O)NC4=O`, for which the inhibition came out at 33.7% in [1]; 15.4% in [2]; 52.3% in assay [3]; 6.32% in assay [4]; 34% in assay [5]; 13.8% in assay [6]. Besides, the inhibition was found to be 58.3% in assay [7]; 3.1% in assay [8]; 12.1% in [9]; 11% in assay [10]; 40% in [11]; 6.14% in assay [12]. The inhibition in [13] was 36.5%; in assay [14], -2.69%; in [15], 16.6%; in assay [16] it was 6.37%; in [17], 19.6%; in [18] it was 0.07%. Also, the inhibition worked out at 8.32% in assay [19] and 4.3% in assay [20].
With `COC(=O)Nc1nc2ccc(Oc3ccc(NC(=O)Nc4cccc(Cl)c4)cc3)cc2[nH]1`, the inhibition in assay [1] turned out to be 42.4%; in [2], 7.43%; in assay [3], 22%; in [4], 6.59%; in [5], 13.3%; in assay [6], 1.45%. In addition, the inhibition in assay [7] is 2.26%; in [8] it was 12.3%; in [9], 28.8%; in assay [10], -5.74%; in [11], 6.96%; in [12], 0.1%. Also, the inhibition was 1.79% in assay [13]; 1.98% in [14]; 1.28% in assay [15]; 0.55% in assay [16]; -0.38% in assay [17]; 0.06% in assay [18]. Moreover, the inhibition in assay [19] is -0.37%; in assay [20], 1.23%.
Consider `COc1cccc(-n2ncc3c(N/N=C/c4ccc(F)cc4)ncnc32)c1`, for which the inhibition came to 38.8% in assay [1]; 58.5% in assay [2]; 86.1% in assay [3]; 21.1% in assay [4]; 75.8% in assay [5]; 2.82% in [6]. Besides, the inhibition was 3.76% in assay [7]; 9.51% in assay [8]; 57.9% in assay [9]; -4.72% in [10]; -3.79% in assay [11]; 4.91% in assay [12]. In addition, the inhibition in assay [13] was 18.2%; in assay [14] it was -0.31%; in [15], 13%; in assay [16], 4.36%; in assay [17], 5.54%; in assay [18], 1.48%. The inhibition in assay [19] stood at 1.13%; in assay [20], 3.3%.
As to `N#Cc1c(NC(=O)CN2CCOCC2)sc2c1CCCC2`, the inhibition in [1] came out at 5.24%; in assay [2], 5.91%; in assay [3], 7.6%; in [4], 6.98%; in assay [5] it was 7.71%; in assay [6], 3.56%. Further, the inhibition in assay [7] was 8.62%; in assay [8], 5.84%; in assay [9], 5.84%; in assay [10] it was -5.02%; in assay [11], -0.41%; in assay [12] it was 3.64%. The inhibition in [13] was 3.64%; in assay [14] it was -0.4%; in [15], 3.55%; in assay [16] it was 0.26%; in [17], 6.1%; in [18], 0.98%. Moreover, the inhibition is 3.11% in assay [19] and 6.19% in assay [20].
For `O=S(=O)(CCNCc1ccc(-c2ccc3ncnc(Nc4ccc(OCc5cccc(F)c5)c(Cl)c4)c3c2)o1)c1ccccc1`, the inhibition in assay [1] turned out to be 3.4%; in [2], 5.4%; in assay [3], 6.85%; in assay [4] it was 5.27%; in assay [5] it was 10.1%; in assay [6] it was 4.32%. Besides, the inhibition was 6.67% in assay [7]; 4.64% in [8]; 8.2% in assay [9]; -7.43% in assay [10]; -5.93% in assay [11]; 2.67% in assay [12]. For the same compound, the inhibition was 6.67% in assay [13]; 5.7% in [14]; 6.77% in [15]; 6.2% in assay [16]; 6.15% in assay [17]; -0.83% in assay [18]. For the same compound, the inhibition in assay [19] was found to be 1.59%; in assay [20], 7.31%.
As to `CN1CCC(n2cnc(-c3ccc(F)cc3)c2-c2ccnc(N)n2)CC1`, the inhibition came out at 5.74% in assay [1]; 1.88% in assay [2]; 8.15% in assay [3]; 2.31% in assay [4]; 8.97% in assay [5]; 1.26% in assay [6]. In addition, the inhibition is 4.21% in assay [7]; 2.89% in assay [8]; 7.64% in assay [9]; -3.77% in assay [10]; 0.24% in [11]; 1.67% in assay [12]. Besides, the inhibition was 6.71% in assay [13]; 3.52% in [14]; 4.58% in [15]; 3.49% in assay [16]; 8.09% in assay [17]; 0.47% in assay [18]. The values for the inhibition in [19] and in assay [20] were 0.93% and 7.73%, respectively.
Consider `Cc1cccc(Nc2ncc(-c3ccccc3)o2)c1`, for which the inhibition in assay [1] came out at 5.99%; in assay [2], 3.68%; in assay [3], 19.5%; in assay [4], 4.34%; in assay [5] it was 14.2%; in assay [6], 3.9%. Also, the inhibition is 4.76% in [7]; 3.13% in assay [8]; 18% in assay [9]; -1.8% in [10]; -3.9% in [11]; 3.13% in assay [12]. Further, the inhibition in assay [13] was 6.39%; in assay [14] it was 4.13%; in [15] it was 6.25%; in assay [16], 2.06%; in assay [17] it was 0.15%; in assay [18], 0.69%. In addition, the inhibition in assay [19] is 1.31%; in assay [20] it was 1.12%.

Source of the values: ChEMBL document CHEMBL1961873, “Compounds: GSK PKIS; Assays: Nanosyn kinase panel” (2012).
